Assay outcomes (PubChem BioAssay)
Compounds with a hit are over-represented: about 1.8% of the library has one in this group of screens.
A3A deaminase: blocks human APOBEC3A ssDNA deamination. P31941. recombinant A3A, FAM/TAMRA ssDNA deamination fluorescence. inhibition, % at 20 µM. actives 0.41% (n = 330,000);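 active means at least 40% inhibition at 20 µM here, with at most 30% in a related deaminase screen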;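 further: plate controls were A3A with DMSO for no effect and wells lacking A3A enzyme for full effect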
Target sequence (P31941 whole entry, looked up): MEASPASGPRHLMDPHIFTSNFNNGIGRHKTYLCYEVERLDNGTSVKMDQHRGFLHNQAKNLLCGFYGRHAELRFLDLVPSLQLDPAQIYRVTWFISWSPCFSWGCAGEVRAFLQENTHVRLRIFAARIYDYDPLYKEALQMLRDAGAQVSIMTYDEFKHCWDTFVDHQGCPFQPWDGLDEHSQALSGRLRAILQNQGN
A3G deaminase: inhibitors of human APOBEC3G DNA deaminase. Q9HC16. recombinant A3G, ssDNA deamination FAM/TAMRA fluorescence. inhibition, % at 20 µM. actives 0.28% (n = 330,000). AID 493012;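 active means inhibition of at least 40% at 20 µM, with no more than 30% in the related APOBEC3A deaminase screen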;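 further: plate controls were DMSO wells with A3G for no effect and wells lacking A3G enzyme for full effect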
Target sequence (Q9HC16 whole entry, looked up): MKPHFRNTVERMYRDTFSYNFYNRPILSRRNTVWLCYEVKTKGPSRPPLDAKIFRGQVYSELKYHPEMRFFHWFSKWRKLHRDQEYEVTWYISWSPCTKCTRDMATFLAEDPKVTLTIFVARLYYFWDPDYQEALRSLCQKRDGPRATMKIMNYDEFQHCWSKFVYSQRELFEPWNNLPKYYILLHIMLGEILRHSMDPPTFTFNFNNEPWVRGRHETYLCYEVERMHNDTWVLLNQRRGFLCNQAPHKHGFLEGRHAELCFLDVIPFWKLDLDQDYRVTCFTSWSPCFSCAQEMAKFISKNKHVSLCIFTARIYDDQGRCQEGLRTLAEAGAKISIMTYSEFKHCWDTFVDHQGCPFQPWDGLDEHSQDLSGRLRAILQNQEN
NRP1-CendR mod: NRP-1/CendR interaction modulation; O14786; FAM-RPARPAR peptide binding to NRP-1, fluorescence polarization; inhibition, % at 25 µM; actives 0.85% (n = 360,000);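 active means inhibition or corrected inhibition above about 18%, plus a signal ratio from 0.5 to 1.5, limit read from the data, passing the limit was not always enough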
beta cell repl: MIN6 beta-cell proliferation induction. MIN6 cells proliferation, ATPlite luminescence, 48 h; cells starved in 0.2% serum; 100% = growth in 10% serum. proliferation, % at 10 µM. actives 0.29% (n = 330,000). AID 2380;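 active means compounds whose signal lies at least 3.5 SD above the mean of all wells on their plate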;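 further: 0% = DMSO-treated cells in low-serum medium and 100% = 10% serum control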
VLA-4 inh: inhibition in a human VLA-4 binding assay. P13612. VLA-4 expressing cells, ligand binding flow cytometry. inhibition, % (about 7 µM as worked out from the volumes in the protocol). actives 0.2% (n = 330,000). AID 2557; in the data active means inhibition above about 50%
VLA-4 mod pick: confirmation of allosteric modulators of human VLA-4 integrin | inhibition, % at 6.7 µM | AID 2813 | shares compounds with VLA-4 inh | actives 2% (n = 1,300) | U937 cells, HUTS-21 LIBS mAb binding, flow cytometry; LDV ligand present at threefold Kd; in the data active means inhibition above about 40%;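 further: 0% = ligand without compound and 100% = no ligand background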
Numbers without * were called inactive; . = not tested or not shown; ! = not confirmed by another sample.

SMILES	A3A deaminase	A3G deaminase	NRP1-CendR mod	beta cell repl	VLA-4 inh	VLA-4 mod pick
COc1ccc(-c2noc(CCC(=O)NCCCN3CCN(c4ccc(F)cc4)CC3)n2)cc1	-4.4	-2.1	-4.4	-3.2	56.7*	-5.8
COc1ccccc1NC(=O)Nc1cnccn1	-4.7	-6.4	-5.5	-0.3	54.1*	-0.1
COc1ccc(-c2nnc(SCc3ccccc3F)o2)cc1OC	1.5	-0.5	-3.1	3.4	94.7*	5.4
O=C(COC(=O)c1ccccc1Br)Nc1ccc(F)cc1	-2.9	-10.1	1.6	0.1	11.3	5.3
CCC(CC)NC(=O)Nc1cccc(C)c1C	-0.8	-1.6	11.2	-2.3	44.9	7.8
CCCCc1ccc(NC(=S)NCCc2ccc(F)cc2)cc1	-3.8	-4.1	9.9	-5.9	40.6	-4.5
Cc1cc(Cl)ccc1Oc1ccccc1C(=O)CC#N	-1.6	-0.9	-11.3	-5.4	41.4	-15.1
c1ccc(-c2nn3cnnc3c3ccccc23)cc1	-4.4	-5.3	6.1	2.9	6.4	-3.5
CCCCN1C[C@H](Cc2ccccc2)[C@@H](CC(=O)Nc2ccccc2)C1=O	-3.5	-8.7	0.2	-2.4	22.9	.
COc1ccc(S(=O)(=O)Nc2c(F)cccc2F)cc1	2.6	-2.6	8.9	0.6	23.1	1.2
CCOC(=O)C1(C(F)(F)F)N=C(C(F)(F)F)Nc2ccccc21 (centres undefined)	0.5	-2.3	1.6	0.5	56.3*	1.3
COc1ccccc1CNC(=O)CN(C)S(=O)(=O)c1ccc(F)cc1	0.4	-5.5	-6.0	0.0	-6.0	-3.5
COCCN(C(=O)COC(=O)CCC1CCCC1)c1c(N)n(Cc2ccccc2)c(=O)[nH]c1=O	0.5	-8.1	-0.5	-3.3	2.2	.
COC(=O)c1ccc(CSc2ccc3nnc(-c4ccccn4)n3n2)o1	1.8	-3.4	6.8	-1.4	53.8*	2.6
CCCCn1cc([N+](=O)[O-])nc1C	1.1	-5.1	-11.4	2.5	13.9	.
O=C1Nc2ccccc2C12OCCCO2	-1.8	-5.9	-1.6	-2.2	17.2	.
O=C(O)CCC(=O)Nc1ccc(S(=O)(=O)Nc2nccs2)cc1	-0.7	-4.2	2.2	8.6	56.5*	-3.0
Cc1c(NC(=O)C2CC=CCC2C(=O)O)c(=O)n(-c2ccccc2)n1C (centres undefined)	21.7	-1.2	9.5	-2.1	3.8	-11.4
Cc1c(NC(=O)c2ccc(Cl)c(S(=O)(=O)N3CCOCC3)c2)c(=O)n(-c2ccccc2)n1C	-1.1	-3.2	3.4	-1.1	6.5	2.0
COc1ccc(S(=O)(=O)Nc2ccccc2C)cc1	1.7	-2.4	-0.4	0.7	-5.0	.
O=C(C1CCN(S(=O)(=O)c2cccc3nsnc23)CC1)N1CCn2c1nc1ccccc12	1.2	-0.6	-10.5	3.8	-3.6	.
COC(=O)[C@@H]1[C@@H](C#N)C2(c3ccccc3-c3ccccc32)N(c2ccc(Cl)cc2)N1C#N	4.8	0.1	-3.5	-3.5	57.8*	39.0
O=C1NCC(=O)N2CCC[C@@H]12	-0.5	-3.7	-1.0	-0.7	53.5*	9.0
O=C(Nc1ccccc1Cl)c1cc(S(=O)(=O)N2CCCCC2)ccc1N1CCOCC1	3.0	-2.3	0.2	-3.2	-9.5	5.4
CCN(CC)S(=O)(=O)c1ccc(N2CCOCC2)c(NC(=O)c2cc(=O)[nH]c3ccccc23)c1	-5.9	-8.6	11.7	-2.3	51.2*	-6.7
SMILES	A3A deaminase	A3G deaminase	NRP1-CendR mod	beta cell repl	VLA-4 inh	VLA-4 mod pick
CCNC(=O)N1C[C@H]2CON(C)[C@H]2C[C@H]1c1ccccc1Br	.	.	-4.7	.	.	.
COC(=O)c1ccc(NC(=O)CN(c2ccc(C)cc2)S(=O)(=O)c2c(C)nn(C)c2C)cc1	0.3	-5.6	9.8	0.6	4.5	4.4
COC(=O)c1ccsc1NC(=O)CN1C(=O)CCC1=O	0.2	-4.2	3.2	-1.8	51.8*	-0.2
CCC(=O)N(Cc1ccc(S(N)(=O)=O)cc1)C1CC(=O)N(c2ccc(OC)cc2)C1=O (centres undefined)	-1.0	-4.3	-0.4	0.0	-0.5	3.7
CCCc1cc(=O)[nH]c(-n2[nH]c3c(c2=O)CCCC3)n1	-0.5	1.0	-9.5	-3.2	-5.8	3.1
CNS(=O)(=O)c1cccc(C(=O)OCC(=O)NC2CCCC(C)C2C)c1 (centres undefined)	-1.8	-4.5	12.1	-1.8	-12.1	-1.1
COc1ccc(OCC(=O)Nc2ccccc2C(=O)NC(C)C)cc1	-5.0	-3.6	-10.3	-1.6	1.3	-2.2
COc1cccc(-c2sc3ccc(OC)cc3c2-c2ccc(OC)cc2F)c1	-0.7	-5.5	18.4	-6.5	14.6	.
CC(C)[C@H](NC(=O)OCc1ccccc1)C(=O)NCc1ccccc1	-5.7	1.5	-7.6	3.5	42.5	-16.7
Cc1ccc(S(=O)(=O)Nc2ccc(N(C)C)cc2)cc1	0.7	-3.8	-6.8	-1.3	8.2	4.7
CN1CCN(c2ccc(CNS(=O)(=O)c3ccsc3)cc2)CC1	0.6	-11.4	-9.3	-2.3	-10.4	.
CN(C)CCCn1c(SCC(=O)N2c3ccccc3Sc3ccccc32)nc2ccccc2c1=O	.	.	8.7	.	52.5*	0.0
COc1cccc(-c2ncc3ccccc3c2COC(=O)c2ccc(Br)cc2)c1	3.7	1.7	-3.7	-5.5	-1.0	.
COc1cc2c(cc1/C=C/C(=O)O)OC(C)C2 (centres undefined)	1.4	-1.8	3.5	2.9	5.2	.
CCC(=O)Nc1ccc2nc(SCC(=O)N3CCOCC3)sc2c1	-2.9	-6.7	-0.3	-0.5	8.0	.
CN(Cc1cnc2nc(N)nc(N)c2n1)c1ccc(C(=O)N[C@@H](CCC(=O)O)C(=O)O)cc1	-3.0	-9.7	-65.0	-2.0	54.5*!	-1.6
Cc1ccc(C(=O)/C=C\C(=O)c2ccc(C)cc2)cc1	.	.	-2.2	.	68.5*	30.2
CNC(=O)Cn1ncc2c(C)n(Cc3ccc(C)cc3)c(C)c2c1=O	-11.8	-7.6	15.3	-1.4	-2.3	.
CC1CCN(C(=S)c2ccc(O)cc2)CC1	1.4	1.2	-6.5	-0.5	0.0	.
CCC1=C(OC(=O)N(CC)CC)N2C(=O)OC(=NCCOC)[C@]2(Cc2ccccc2)[C@H]2C1=CC[C@H]1C(=O)N(CC)C(=O)[C@H]12	-2.6	-6.1	18.7	1.6	28.8	.
S=C(NC1CCCCC1)NN(c1ccccc1)c1ccccc1	-5.1	-7.9	-3.4	-5.7	11.7	.
O=[N+]([O-])c1cccc(-c2n[nH]c(=S)n2Cc2ccccc2)c1	-7.1	29.2	6.0	0.5	27.2	.
N#Cc1ccccc1Cn1cc(/C=C/[N+](=O)[O-])c2ccccc21	1.6	-1.2	-9.4	0.0	42.2	30.7
